aSyn UTR inh – MLPCN primary screen, SNCA 5' untranslated region. alpha-synuclein 5'UTR reporter, inhibitor activity. inhibition, % (tested at 7.5 µM). hit rate 0.82% among 300,000. AID 1813, 2009; in the data active = inhibition above about 60%;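 note: H4 neuroglioblastoma cells stably carrying SNCA 5'UTR luciferase fusion; 0% = DMSO wells and 100% = positive control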
Ba/F3 V617F tox – reduced viability of JAK2V617F-dependent Ba/F3 cells, primary screen, JAK2V617F inhibitor project, cell-based, Ba/F3 EpoR-JAK2V617F, luminescence | inhibition, % at 5.6 µM | hit rate 1.1% among 220,000 | AID 1446, 2008 | ATP luminescence;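 active = inhibition above the campaign mean plus 3 SD over all tested compounds, cut at about 24% in these data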;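 note: cytokine-independent growth of Ba/F3 cells driven by EpoR plus mutant JAK2; 0% = DMSO-treated cells and 100% = JAK inhibitor I control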
IEC-6 cytotox – cytotoxicity in IEC-6 intestinal epithelial cells, primary screen, cytotoxicity control for KLF5 inhibitor project, cell-based, luminescence; inhibition, % at 5 µM; hit rate 0.78% among 290,000; IEC-6 cytotoxicity, luminescence viability; in the data active = inhibition above about 22%;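 note: 0% = plate median of test compound wells and 100% = cytotoxic reference compound wells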
APP transl inh – inhibitors of APP translation via 5'UTR reporter, primary screen, APP 5'UTR luciferase, SH-SY5Y cells | SH-SY5Y APP 5'UTR-luciferase reporter, luminescence | inhibition, % at 2 µM | hit rate 0.82% among 190,000 | AID 1285, 2008;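 active = inhibition above a set limit, derived from the sample mean plus 3 SD, cut at about 45% in these data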
KLF5 inhibitor – KLF5 expression inhibitors, primary screen, DLD-1 cells, luminescence. DLD-1 KLF5 promoter-luciferase reporter. hit rate 0.23% among 290,000. inhibition, % at 5 µM;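 active = inhibition above a per-plate limit of that plate's mean compound inhibition plus 3 SD, cut at about 60% in these data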;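 note: 0% = DMSO wells and 100% = LY294002 at 200 µM; higher means less KLF5 promoter-driven luciferase light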
BaF3 tox – parental Ba/F3 cell viability inhibition, counter-screen for JAK2V617F inhibitor project, murine pro-B, CellTiter-Glo luminescence. inhibition, % at 5.6 µM. hit rate 1.1% among 220,000. AID 1486, 2009. CellTiter-Glo ATP luminescence;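 active = inhibition above a per-campaign cutoff, the mean inhibition of all tested compounds plus 3 SD, cut at about 27% in these data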;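 note: 0% = DMSO wells and 100% = JAK Inhibitor I control wells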
Numbers without * were called inactive; x = no result shown. This is a sample that favours compounds with a hit; in the whole collection about 2.1% have one here.

SMILES	aSyn UTR inh	Ba/F3 V617F tox	IEC-6 cytotox	APP transl inh	KLF5 inhibitor	BaF3 tox
Cc1cc(C)c(C(=O)CC(=O)c2ccccc2Cl)c(O)c1	-29	x	-2	x	-25	x
Cc1cccc(C(=O)N/C(=C\c2ccc(C)o2)C(=O)O)c1	3	0	-3	x	-29	0
Cc1cc(C)n(-c2nc(NCCN(C)C)c3c4c(sc3n2)CCCC4)n1	116*	4	10	x	-25	-4
Nc1nc(=S)c2ncn(C3CCCC3)c2[nH]1	9	-5	-6	x	-15	-2
COc1ccc(C(=O)C2CCN(C(=S)NCCc3ccc(OC)c(OC)c3)CC2)cc1	7	2	6	11	3	3
COC(=O)Cc1[nH]n(-c2nc3ccccc3s2)c(=O)c1C(C)=Nc1ccc(C)cc1	98*	0	-2	-46	-14	5
COCc1cc(C)nc(OCC(=O)N/N=C/c2cc(C)n(-c3c(C)cccc3C)c2C)c1C#N	0	-3	-6	57*	-47	5
O=C(NCC1OCCc2ccccc21)c1ccc(NC(=O)c2ccc(Cl)cc2)cc1 (stereo unspecified)	79*	-1	-2	3	-4	6
COc1cccc(CNC(=O)c2cc3oc4ccccc4c3n2C)c1OC	5	-2	0	-8	1	1
c1ccc(-c2cn3c4c(sc3n2)CCCC4)cc1	117*	5	15	-88	-134	4
COc1ccc(OC)c(Nc2ncnc3ccc(Br)cc23)c1	18	x	5	x	14	x
Cc1ccc(-c2csc3ncn(C(C)C(=O)O)c(=O)c23)cc1 (stereo unspecified)	16	x	-2	x	-15	x
COc1ccc(NC(=O)c2ccc(NC(=O)COC(=O)c3cnc(C)cn3)cc2)cc1	-28	x	x	x	x	x
Cc1nc2ncccn2c1-c1csc(Nc2ccc(N(C)C)cc2)n1	70*	79*	22*	94*	33	81*
CCOc1ccc2nc(NC(=O)Nc3ccccc3)sc2c1	-131	7	6	-148	-143	11
O=C(CSc1ccc2c(c1)OCCO2)Nc1ncc(Cl)cc1Cl	23	-2	-2	46*	-7	4
Clc1ccccc1-c1nnc2sc(-c3ccncc3)nn12	-18	3	6	-3	-56	5
O=C(CN1C(=O)c2ccccc2S1(=O)=O)c1cccc(Br)c1	84*	x	-3	x	26	x
Cc1cc(C(=O)N/N=C/c2cc(Br)ccc2OC(=O)c2ccc(Br)cc2)n[nH]1	84*	3	-1	32	-4	4
Cc1ccc(-c2csc(NC(=O)c3ccc(F)cc3)c2C(=O)O)cc1	-105	x	0	x	-39	x
COc1ccc(-c2coc3cc4oc(=O)cc(C)c4cc23)cc1F	22	-2	7	-7	-29	1
O=C1c2ccccc2C(=O)c2c1ncn2-c1ccccc1	70*	2	0	-2	-34	3
COC(=O)c1ccc2c(c1)C(C)(C)C(/C=C/c1ccccc1O)=[N+]2C	118*	3	-2	-12	-39	14
Cc1cccc(N2C(=O)c3cccc4c(N5CCCCC5)c([N+](=O)[O-])cc(c34)C2=O)c1C	62*	-1	0	20	-10	5
COC(=O)c1ccccc1S(=O)(=O)N1CCC(C(=O)OCC(=O)c2ccccc2OC)CC1	-17	x	x	x	x	x
SMILES	aSyn UTR inh	Ba/F3 V617F tox	IEC-6 cytotox	APP transl inh	KLF5 inhibitor	BaF3 tox
O=C(c1ccc(Br)cc1)c1cc([N+](=O)[O-])ccc1N1CCOCC1	27	80*	12	88*	11	83*
N#Cc1c(NC(=O)CSc2nc(N)cc(=O)[nH]2)sc2c1CCCCCC2	14	0	4	1	-15	5
CCCCOc1ccc(-c2cnc3ccccc3n2)cc1	101*	-1	0	x	-26	4
Nc1ccc(-c2ncc(-c3ccccc3)o2)cc1	86*	x	2	x	24	x
CC1(C)CC(N=c2cc(-c3ccccc3)oc3ccc(Cl)cc23)CC(C)(C)N1	99*	3	-1	-23	-45	2
COc1cccc(/C=N/NC(=O)CSc2nnc(C)n2-c2ccccc2)c1O	38	0	3	-9	24	-3
CC1(C)Cc2c(cnn2-c2cccc(F)c2)C(NC(=O)CSc2ccncc2)C1 (stereo unspecified)	3	x	-2	x	-21	x
COc1ccccc1CNC(=O)CCCNC(=O)c1ccc(Cl)cc1	13	x	1	x	-13	x
COCCOn1c(SCCOC)nc2ccccc2c1=O	0	1	-5	x	-4	2
CCSc1nnc(NC(=O)c2ccc3c(c2)OCO3)s1	-94	-1	-5	-53	-80	93*
CCOC(=O)COc1coc(CN2CCN(c3ccc(F)cc3)CC2)cc1=O	10	x	-2	x	-4	x
COc1ccc(/C=N/NC(=O)c2cc3cc(OC)c(OC)cc3[nH]2)cc1	-1	x	-9	x	-34	x
Cc1ccc2[nH]c3c(N4CCc5ccccc5C4)ncnc3c2c1	-3	44*	17	-10	0	49*
Cc1[nH]n(-c2ccccc2)c(=O)c1N=Nc1c(O)cc(S(=O)(=O)N(C)C)c2ccccc12	71*	x	x	x	x	x
O=C(O)CC(NC(=O)CC(c1ccccc1)c1ccccc1)c1cccc([N+](=O)[O-])c1 (stereo unspecified)	2	x	-4	x	-12	x
CSCc1ccc(C(=O)N2CCC(N3CCC(C(=O)NC(C)C)CC3)CC2)o1	-5	x	2	x	-19	x
CCC(C)n1cnc2c(=O)oc3ccccc3c21 (stereo unspecified)	20	2	11	88*	-11	5
CCOC(=O)N1CCN(C(=O)CN(c2ccc(OCC)cc2)S(C)(=O)=O)CC1	27	-3	2	12	-5	2
CCC(C)N1CC(O)=C(c2nc3ccccc3[nH]2)C1=N (stereo unspecified)	-80	-1	5	-35	-35	90*
O=[N+]([O-])c1cccc(NC(=S)Nc2nc(-c3ccc(Cl)cc3Cl)cs2)c1	73*	x	7	x	8	x
O=C(CN1C(=O)NC2(CCCC2)C1=O)Nc1ccc(Cl)cc1F	6	x	-2	x	-13	x
CNc1cc(CSC)nc(SCc2ccc(Cl)cc2Cl)n1	49	-1	-1	-1	-4	1
O=C(CCC1CCCCC1)Nc1ccccc1O	-163	19	3	-61	-59	11
O=C(NN=C1CCCC1)c1[nH]c2ccc(Br)cc2c1-c1ccccc1	x	-5	-4	x	3	6
S=C(Nc1ccccc1)Nc1ccc(OCc2ccc(Cl)cc2Cl)cc1	96*	-2	-7	70*	27	1
CC#CC[N+](C)(C)CC(=O)c1ccccc1	0	0	-2	x	-12	0
Brc1ccccc1C1=Nn2c(nnc2-c2ccco2)SC1	14	-4	2	x	-8	3

High-throughput results (PubChem BioAssay)
